From PubChem BioAssay
MCF10A rereplic = inducers of DNA re-replication in MCF 10A breast cells. 350,000 tested, 2.9% active. AID 624296. MCF 10A DNA re-replication, Hoechst nuclear intensity, 48 h. Potency, µM (top dose mostly 46.1 µM), most hits filed as activators; also: nearly all actives have a fitted effect of over 50% in size
VP16 counter = counter-screen for ROR gamma inhibitors: Gal4-VP16 reporter | Drosophila S2 Gal4-VP16 UAS-luciferase, luminescence, 20 h | Potency, µM (top dose mostly 53.6 µM), most hits filed as inhibitors | 310,000 tested, 3.5% active | AID 2546;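 also: Gal4-VP16 expression switched on by copper sulfate through the metallothionein promoter; nearly all actives have a fitted effect of over 50% in size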
ELG1 repair inh = blocks ELG1-dependent DNA repair in HEK293T cells | HEK293T ELG1-luciferase reporter, luminescence, 16 h; DNA damage induced by 5-fluorouridine | Potency, µM (series often up to 46.1 µM), most hits filed as inhibitors | 330,000 tested, 2.3% active | AID 504467; also: nearly all actives have a fitted effect of over 55% in size
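DMSO vehicle served as the neutral condition. Each well held 2,000 cells given 5-fluorouridine plus compound; after 16 hr at 37 °C/5% CO2, ONE-Glo was added and luciferase measured 30 min later.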
SW480 rerep = DNA re-replication induction in SW480 cells; SW480 DNA re-replication, Hoechst DNA content imaging, 48 h; Potency, µM (doses to about 46.1 µM), hits mostly activators; 340,000 tested, 1.8% active; also: nearly all actives have a fitted effect of over 55% in size
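Compounds, transferred as 23 nL by pin tool, were incubated with cells for 48 hr; DNA content per nucleus was then quantified by Hoechst staining and fluorescence plate imaging.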
RORg inh = ROR gamma (mouse) transcription inhibition; 310,000 tested, 5.4% active; P51450; Drosophila S2 Gal4-RORgamma UAS-luciferase reporter, 20 h; Potency, µM (doses to about 53.6 µM), actives largely listed as inhibitors; also: nearly all actives have a fitted effect of over 60% in size
Target sequence (P51450 whole entry, looked up, the tested form may be a part): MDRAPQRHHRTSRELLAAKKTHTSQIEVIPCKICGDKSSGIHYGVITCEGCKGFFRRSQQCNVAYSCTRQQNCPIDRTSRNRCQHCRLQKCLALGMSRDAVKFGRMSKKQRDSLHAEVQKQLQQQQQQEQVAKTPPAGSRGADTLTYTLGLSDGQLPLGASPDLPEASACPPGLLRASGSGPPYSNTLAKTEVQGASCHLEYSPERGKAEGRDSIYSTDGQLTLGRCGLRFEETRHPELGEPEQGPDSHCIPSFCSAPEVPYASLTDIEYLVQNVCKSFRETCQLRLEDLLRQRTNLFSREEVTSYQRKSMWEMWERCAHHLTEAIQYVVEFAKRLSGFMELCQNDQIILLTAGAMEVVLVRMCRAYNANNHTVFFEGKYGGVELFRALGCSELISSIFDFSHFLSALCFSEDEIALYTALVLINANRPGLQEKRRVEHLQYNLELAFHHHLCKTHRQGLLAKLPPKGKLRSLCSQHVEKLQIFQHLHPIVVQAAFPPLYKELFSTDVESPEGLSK
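Read-out: Photinus luciferase luminescence; inhibitors lower reporter signal. Insect Schneider cells with Gal4-ROR gamma fusion under metallothionein promoter, UAS reporter; 700 uM final copper sulfate induction, 20 hr, ambient temperature.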
ELG1 FLuc counter = luciferase inhibition in cell-free luciferin readout for ELG1 hits | shares compounds with ELG1 repair inh | cell-free firefly luciferase luminescence counter-screen, ViewLux | Potency, µM (series often up to 46.1 µM), actives largely listed as inhibitors | 350 tested, 3% active | AID 624247
ELG1-Luc inh = inhibits ELG1-dependent DNA repair in HEK293T cells, confirmed; shares compounds with ELG1 repair inh; HEK293T ELG1-luciferase levels, luminescence; cells co-treated with 5-fluorouridine; Potency, µM (series often up to 46.1 µM), actives largely listed as inhibitors; 670 tested, 68% active; AID 624248; also: nearly all actives have a fitted effect of over 55% in size
ELG1 MMS Luc = confirmation of human ELG1 repair inhibitors, MMS stimulated; Potency, µM (highest dose often 46.1 µM), hits mostly inhibitors; HEK293T luciferase-tagged ELG1 level, MMS stimulated; shares compounds with ELG1 repair inh; AID 624249; 670 tested, 53% active; also: nearly all actives have a fitted effect of over 60% in size
ELG1 5-FU = confirmation of ELG1 repair inhibitors: viability with 5FU; shares compounds with ELG1 repair inh; cell viability with 5-FU, ELG1-dependent repair; Potency, µM (top dose mostly 46.1 µM), hits mostly cytotoxic; 670 tested, under 10 active;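 also: ELG1-luc HEK293T cells cotreated with 5-fluorouridine at 10 µM final; viability measured 16 h after compound addition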
ELG1 MMS cell = confirmation of ELG1 repair inhibitors: viability with MMS | shares compounds with ELG1 repair inh | Cell viability with MMS, ELG1-dependent DNA repair | Potency, µM (top dose mostly 46.1 µM), actives largely listed as cytotoxic | 670 tested, 33% active | AID 624251;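 also: ELG1-luc HEK293T cells co-treated with 10 µM MMS; viability read 16 h after compound addition; nearly all actives have a fitted effect of over 60% in size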
Cell viab unstim = counter-screen for ELG1 repair inhibitors: unstimulated cell viability | shares compounds with ELG1 repair inh | cell viability counter-screen, unstimulated, luminescence | Potency, µM (titrated, usually from 45.9 µM), hits mostly cytotoxic | 900 tested, 8% active | AID 624252;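 also: compound exposure lasted 16 hours before reading; nearly all actives have a fitted effect of over 55% in size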
FLuc biochem = inhibits purified firefly luciferase, counter-screen for ELG1 hits; 350 tested, 10% active; Potency, µM (highest dose often 57.5 µM), hits mostly inhibitors; shares compounds with ELG1 repair inh; purified firefly luciferase, luminescence counter-screen
Of the large screens only hits and unclear results are named; the others gave an inactive call (follow-up assays come after a bar, where shown). An excerpt weighted towards active compounds, which were near 10% of everything screened. Calls follow the shape of the dose curve; as a rule, active = well fitted curve in the direction sought with a large enough effect; inconclusive = small, poorly fitted or top-dose-only effect, or another doubt; inactive = no such curve, though single readings can be large; an effect the other way counts as inactive or inconclusive.

O=C(Cn1cnc2ccccc21)N/N=C/c1cccs1	none
COCC(C)OC(=O)c1c(N)n(CC(C)C)c2nc3ccccc3nc12 (configuration not stated)	ELG1 repair inh 3.7µM, SW480 rerep inconclusive | ELG1-Luc inh 5µM | ELG1 MMS Luc inactive | ELG1 5-FU inconclusive | ELG1 MMS cell inactive | Cell viab unstim inactive
O=C(O)C1CCN(C(=O)CSc2nnc3ccccn23)CC1	none (no result: VP16 counter, RORg inh)
CC1(C)Cc2c(c(N3CCOCC3)nc3sc4c(=O)[nH]cnc4c23)CS1	none | ELG1 FLuc counter inactive | ELG1-Luc inh 14µM | ELG1 MMS Luc inactive | ELG1 5-FU inconclusive | ELG1 MMS cell inactive | Cell viab unstim inactive | FLuc biochem inactive
O=C(/C=C/C#Cc1cccc(NS(=O)(=O)c2ccccc2)c1)NO	VP16 counter inconclusive, RORg inh inconclusive (no result: MCF10A rereplic, ELG1 repair inh, SW480 rerep) | Cell viab unstim inconclusive
Cc1c(CC(=O)O)c(=O)oc2cc(OCc3ccc(Br)cc3)ccc12	none
COCCNC(=O)c1cn(C)c2ccc(S(=O)(=O)N3CCCCC3)cc2c1=O	ELG1 repair inh 2.9µM | ELG1-Luc inh inconclusive | ELG1 MMS Luc inconclusive | ELG1 5-FU inactive | ELG1 MMS cell inactive | Cell viab unstim inconclusive
O=C(Cn1cnc2cc([N+](=O)[O-])ccc2c1=O)Nc1cccc(S(=O)(=O)N2CCOCC2)c1	MCF10A rereplic inconclusive, ELG1 repair inh 3.3µM | ELG1-Luc inh inconclusive | ELG1 MMS Luc inactive | ELG1 5-FU inconclusive | ELG1 MMS cell inactive | Cell viab unstim inconclusive
CCOC(=O)c1c(C)nc2sc3c(=O)n(-c4ccc(OC)cc4)cnc3c2c1-c1ccc(OC)cc1	none | ELG1 FLuc counter inactive | ELG1-Luc inh 1.3µM | ELG1 MMS Luc inactive | ELG1 5-FU inactive | ELG1 MMS cell inactive | Cell viab unstim inactive | FLuc biochem inactive
CNC(=S)N/N=C/c1ccc(-c2cc([N+](=O)[O-])ccc2Cl)o1	VP16 counter inconclusive, ELG1 repair inh inconclusive, RORg inh inconclusive
CC1Cc2cc(-c3csc(NC(=O)Cc4ccccc4)n3)ccc2N1S(C)(=O)=O (configuration not stated)	ELG1 repair inh 7.3µM | ELG1 FLuc counter inconclusive | ELG1-Luc inh 13µM | ELG1 MMS Luc 5.6µM | ELG1 5-FU inconclusive | ELG1 MMS cell inconclusive | Cell viab unstim 16µM | FLuc biochem inactive
CCc1cccc(NC(=O)C2CCCN2S(=O)(=O)c2ccccc2C(F)(F)F)c1 (configuration not stated)	none (no result: VP16 counter, RORg inh)
O=C1CCCN1CC(=O)N1CCCC(N2CCN(c3cccc(Cl)c3)CC2)C1 (configuration not stated)	none
COc1ccc(CN(C(=O)c2snc(C(N)=O)c2N)C(CC(C)C)C(=O)NC2CCCCC2)cc1 (configuration not stated)	ELG1 repair inh inconclusive
Cc1cc(C(=O)NNc2ccc(F)cc2)no1	MCF10A rereplic 13µM, ELG1 repair inh 2.9µM | ELG1-Luc inh inactive | ELG1 MMS Luc inactive | ELG1 5-FU inactive | ELG1 MMS cell inactive | Cell viab unstim inactive
COC(=O)NC(/C(C(=O)OC)=C(\C)NCc1ccccc1)c1ccc(F)cc1 (configuration not stated)	none (no result: MCF10A rereplic, ELG1 repair inh, SW480 rerep)
O=C(O)CSc1c(-c2ccccc2)c2cc(Cl)ccc2[nH]c1=O	VP16 counter inconclusive, RORg inh inconclusive
CN(C)S(=O)(=O)c1ccc(S(=O)(=O)NCc2cccs2)cc1	none
CC1CC(C)CN(C(=O)C2CCN(S(=O)(=O)c3cccc4cccnc34)CC2)C1 (configuration not stated)	none
O=C(CSc1nc2ccccc2o1)Nc1nc(-c2ccccc2)cs1	ELG1 repair inh inconclusive
Cc1ccc(-n2nc(C(=O)O)c(C)c(C#N)c2=O)cc1Cl	none (no result: VP16 counter, RORg inh)
CC(C)(C)OC(=O)C[C@@H]1C/C=C\C[C@@H](CC(=O)N(CCO)Cc2ccccc2)C(=O)NC[C@H](c2ccccc2)OC1=O	ELG1 repair inh 1.5µM (no result: VP16 counter, RORg inh) | ELG1-Luc inh 13µM | ELG1 MMS Luc 7.9µM | ELG1 5-FU inactive | ELG1 MMS cell inconclusive | Cell viab unstim inconclusive
O=S(=O)(c1cccs1)N1CCN(c2ccc(O)cc2)CC1	MCF10A rereplic inconclusive, ELG1 repair inh 1.6µM, SW480 rerep inconclusive | ELG1-Luc inh inactive | ELG1 MMS Luc 25µM | ELG1 5-FU inactive | ELG1 MMS cell inconclusive | Cell viab unstim inconclusive
Cc1nn(-c2ccc(NC(=O)c3ccncc3)cc2)c(C)c1Cl	VP16 counter 7.9µM, ELG1 repair inh 4.6µM, RORg inh inconclusive | ELG1-Luc inh 14µM | ELG1 MMS Luc 2.2µM | ELG1 5-FU inactive | ELG1 MMS cell 1.6µM | Cell viab unstim 16µM
CCCC(=O)Nc1nc2ccc(C(=O)OCC)cc2s1	ELG1 repair inh inconclusive
CN=C1SC(CC(=O)Nc2ccccc2F)C(=O)N1/N=C/c1ccc(O)c(OC)c1 (configuration not stated)	MCF10A rereplic inconclusive, VP16 counter inconclusive, ELG1 repair inh 2.9µM | ELG1-Luc inh 14µM | ELG1 MMS Luc inactive | ELG1 5-FU inconclusive | ELG1 MMS cell inactive | Cell viab unstim inconclusive
Cc1ccc(/C=N/NC(=O)CSc2nc3ccccc3c(=O)n2-c2ccccc2)s1	ELG1 repair inh inconclusive, RORg inh inconclusive
CCn1cc(C(=O)NCC(OC)OC)c(=O)c2cc(S(=O)(=O)N3CCC(C)CC3)ccc21	MCF10A rereplic inconclusive, ELG1 repair inh 2.6µM | ELG1-Luc inh 16µM | ELG1 MMS Luc 16µM | ELG1 5-FU inactive | ELG1 MMS cell inconclusive | Cell viab unstim 16µM
